Assay results as given in PubChem BioAssay (NCATS).
Records with an inconclusive call do not appear. The source made the active and inactive calls. Calls follow the shape of the dose curve; as a rule, active = well fitted cell-killing curve with a large enough effect; inconclusive = small, poorly fitted or top-dose-only effect, or effect the other way; inactive = flat fitted curve, though single readings scatter.

These compounds were tested on Tov112D (assay: Primary qHTS to identify gynecologic anti-cancer compounds using libraries of approved drugs and bioactive compounds (AID 1345084; also: nearly all actives have a fitted effect of over 55% in size)). Details: Gynecologic cancer cell panel viability, ATPlite luminescence, 48 h; series mostly up to 57.5 µM; activity change, negative = cytotoxicity: at the top concentration.
In short: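 Luminescence from the ATPlite ATP-monitoring reagent indicates viable cell number; lower signal means cytotoxicity. Cells received compound 16 h after seeding and were exposed for 48 h across five concentrations.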
% is scaled to controls: 0 for no effect and ±100 for the full control effect.

SMILES	activity change, negative = cytotoxicity
COc1cc(C(O)C2COC(c3ccc(OC4OC(CO)C(O)C(O)C4O)c(OC)c3)C2CO)ccc1O (stereo not drawn)	3.49% [at 25.3 µM] (inactive)
C=C1CC2C3(C)C(O)CC(=O)C(C)(C)C3C(O)C(OC(C)=O)C2(C)C2C(=O)OC(C)(C(=O)OC)C(=O)C12C (stereo not drawn)	0.436% [at 25.3 µM] (inactive)
CC(C)C(O)(CO)CCO[C@@H]1O[C@H](CO[C@H]2OC[C@](O)(CO)[C@H]2O)[C@@H](O)[C@H](O)[C@H]1O (stereo partly drawn)	-1.39% [at 25.3 µM] (inactive)
C/C=C(\C)C(=O)OC[C@H]1O[C@@H](O[C@H]2[C@@H](O[C@H]3O[C@H](COC(=O)/C(C)=C/C)[C@@H](O)[C@H](O)[C@H]3O[C@@H]3O[C@H](CO)[C@@H](O)[C@H](OC(=O)/C(C)=C/C)[C@H]3O)O[C@H](COC(=O)/C(C)=C/C)[C@@H](O)[C@@H]2O)[C@H](O)[C@@H](O)[C@@H]1O	2.79% [at 11.6 µM] (inactive)
CCC(C)/C=C(C)/C=C/C1=CC2=C(Cl)C(=O)C(C)(OC(C)=O)C(=O)C2=CN1C(CCC(=O)O)C(=O)O (stereo not drawn)	2.29% [at 25.3 µM] (inactive)
Cc1ccccc1-c1cc(N2CCN(C)CC2)ncc1N(C)C(=O)C(C)(C)c1cc(C(F)(F)F)cc(C(F)(F)F)c1	16.2% (inactive)
C[C@H]1CC(=O)C2=C(C1)C(O)C(O)[C@@]1(O)[C@H]2C(=O)c2cccc(O)c2[C@@H]1O (stereo partly drawn)	-2% [at 38.5 µM] (inactive)
C[C@@H]1O[C@@H](O[C@H]2[C@H](OC(=O)[C@]34CCC(C)(C)C[C@H]3C3=CCC5[C@@]6(C)C[C@@H](O)[C@@H](O)[C@@](C)(CO)C6[C@H](O)C[C@@]5(C)[C@]3(C)CC4)OC[C@H](O)[C@@H]2O)[C@H](O)[C@H](O)[C@H]1O[C@@H]1OC[C@@H](O)[C@H](O[C@H]2O[C@H](C)[C@@H](O)[C@H](O)[C@@H]2O)[C@H]1O (stereo partly drawn)	3.92% [at 11.6 µM] (inactive)
